mHTT-CaM PPI inh: mutant huntingtin-calmodulin interaction inhibitors – biochemical, AlphaScreen, primary screen; P42858; 3.6% of 190,000 active; AlphaScreen His-mHTT/GST-CaM binding, luminescence; inhibition, % at 15 µM;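 further: 0% = both proteins with DMSO and 100% = one protein alone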
Pf apPOL inh: Pf-apPOL inhibitors, biochemical, fluorescence; Plasmodium falciparum apicoplast DNA polymerase (apPOL); Recombinant Pf-apPOL, molecular beacon fluorescence, 1.5 h; inhibition, % at 10 µM; 0.25% of 210,000 active; AID 1794808, 2022
Active calls of the source: *; nt = no result shown; ! = not confirmed by another sample. This is a sample that favours compounds with a hit; in the whole collection about 3.6% have one here. No stated cut-off is given here; in the data, active means inhibition above about 50%; inactive means the rest.

SMILES	mHTT-CaM PPI inh	Pf apPOL inh
CCCNc1cc(N2CCCC(CCC(=O)Nc3ccc4c(c3)OCO4)C2)ncn1 (centres undefined)	51*	-6
O=C(NC(c1cccs1)c1ccc2cccnc2c1O)C1CCCCC1 (centres undefined)	97*	-14
CCOCCCNC(=O)C1(C)CCC(=O)N1c1cc(C)ccc1C (centres undefined)	-1	-3
COc1ccccc1CNC(=O)CC(NS(=O)(=O)c1ccc(F)cc1)C(C)C (centres undefined)	-9	-2
Oc1c(C=Nc2ccc(Br)cc2)[nH]c2ccc(Br)c(Cl)c12	58*	-7
O=C(NCc1cccnc1)C1CCN(c2cnn(Cc3ccccc3)c(=O)c2)CC1	-6	-2
COc1cc(OC)c2ccc(=O)oc2c1C(CC(=O)N1CCOCC1)c1ccc2c(c1)OCO2 (centres undefined)	12	-7
Cc1ccccc1NC(=O)N1CCC2(CC1)Nc1cc(F)ccc1-n1cccc12	35	-5
NC1CCCc2c1[nH]c1ccc([N+](=O)[O-])cc21 (centres undefined)	12	3
COc1ccc(N2C(=O)C3CCCN3C2c2cccc(C)c2)cc1Cl (centres undefined)	1	-5
N#Cc1ccc(NN=Cc2ccc(Cl)cc2)c(Cl)c1	nt	-15
COc1ccc(N2CC(c3nnc(NC(=O)Cc4cccc(OC)c4)o3)CC2=O)cc1 (centres undefined)	53*	-3
CC(=O)c1ccc(N=Cc2cc(Br)ccc2O)cc1	-2	1
O=C1NN(c2ccc(Cl)c(Cl)c2)C(=O)/C1=C/c1ccccc1	96*	-3
Cc1ccccc1OCC(=O)N1CCC(CCOc2cccnc2)CC1	3	-7
N#CC1=C(N)Oc2[nH]c(=O)[nH]c(=O)c2C1c1ccc(F)cc1 (centres undefined)	0	-3
Cc1onc(-c2ccccc2)c1C(=O)Nc1sc2c(c1C(N)=O)CCCCC2	30	6
Cc1cccc(-c2nc(C3CCN(C(=O)Cc4cccc(F)c4)CC3)no2)c1	20	0
COc1ccc(NC(=O)CCOc2ccccc2)c(OC)c1	2	-138
CN1/C(=C/C=C/c2ccc3ccccc3[n+]2C)C=Cc2ccccc21	100*	-3
CN(Cc1ccccc1)Cc1cc(=O)[nH]c(-c2ccccc2)n1	5	-4
O=c1c2ccccc2nc2c3ccccc3c(NCc3ccccn3)nn12	81*	0
CC1CCc2cc(F)cc3c(O)c(C(=O)Nc4ccccn4)c(=O)n1c23 (centres undefined)	1	-71
COc1ccccc1N=Cc1[nH]c2ccc(Br)c(Cl)c2c1O	3	-3
CCOc1ccc(Nc2nc(-c3ccccn3)cs2)cc1	99*	-3
SMILES	mHTT-CaM PPI inh	Pf apPOL inh
CCOC(=O)C1CCN(C(=O)c2cn3ccc(C)cc3n2)CC1	-4	-3
COc1cccc(C2C3=C(CC(C)(C)CC3=O)NC3=C2C(=O)c2ccccc23)c1 (centres undefined)	58*	1
COc1ccc(Nc2nc(Cl)nc(Nc3ccc(OC)c(OC)c3)n2)cc1OC	44	-6
C=CCN1C(=O)C2(Oc3ccccc3C3CC(c4ccccc4)=NN32)c2ccccc21 (centres undefined)	7	0
CCOc1ccc(C(=O)Nc2cc(F)c3nc(N4CCOCC4)ccc3c2)cc1	-5	1
Cc1ccc(/C=C2\CS/C(=C\c3ccc(C)o3)C2=O)o1	100*	3
O=C(Cc1cn2cc(Br)ccc2n1)Nc1ccc2c(c1)OCCO2	15	2
COc1cc(Cl)c(S(=O)(=O)n2nnc3ccccc32)cc1Cl	-4	-12
N#CC1=C(N)Oc2cc(N)ccc2C1c1ccc(Cl)cc1 (centres undefined)	16	-3
Cc1ccc(NC2=C(NCCO)C(=O)c3ccccc3C2=O)cc1	67*	0
COc1ccc(OC)c(/C=C2\SC(=O)NC2=O)c1	-3	1
CC(=O)N1CCc2[nH]c3ccc(C(=O)N(C)c4cccc(Cl)c4)cc3c2C1	50*	-6
COc1ccc([N+](=O)[O-])cc1NCc1ccccc1F	-46	-1
Cn1c(N2CCC(C(=O)N3CCC(Cc4ccccc4)CC3)CC2)cc(=O)n(C)c1=O	75*	-2
CCCC(=O)NC(c1ccc(OC)c(OC)c1)c1cc(Cl)c2cccnc2c1O (centres undefined)	25	-50
Cc1ccccc1C(=O)N1CCc2c(c(C(=O)NCc3ccc(F)cc3)nn2C)C1	35	-12
O=C(NC=Cc1cccs1)NCc1ccc(C(F)(F)F)cc1	nt	-14
COc1ccc(-c2[nH]nc3c2C(c2ccc(C(F)(F)F)cc2)C(C#N)=C(N)O3)cc1OC (centres undefined)	100*	1
Cc1ccc(C(=O)N2CCC(CCNS(=O)(=O)c3cccc4nsnc34)CC2)cc1	51*	-2
Cc1c(C(=O)O)c(-c2ccccc2)nn1-c1ccccc1	0	-5
CC(C)c1noc(C2(NC(=O)c3cc(C4CC4)[nH]n3)CCCCC2)n1	-5	-2
CCNC(=O)c1csc(COc2cccc(C)c2C)n1	-2	-6
O=C(NCc1cccc(F)c1)c1cc(C2CC2)n2nccc2n1	-49	-8
CCc1onc(C)c1C1CCCN1C(=O)Nc1ccc(F)cc1F (centres undefined)	0	-4
O=C(c1cccc(Oc2cc(-c3ccccc3)ncn2)c1)N1CCCC1	70*	60*
SMILES	mHTT-CaM PPI inh	Pf apPOL inh
Cc1cccc2c1NC(=O)C2(c1ccc(O)cc1)c1ccc(O)cc1	21	0
Cc1cc(C=C2C(=O)c3ccccc3C2=O)c(C)n1-c1cccc([N+](=O)[O-])c1	9	1
O=c1c(=Cc2cccc([N+](=O)[O-])c2)sc2nc(-c3ccncc3)nn12	1	5
CCCN1CCC(=O)N([C@H](COc2ccccc2)Cc2ccccc2)CC1	7	-8
COc1cc([N+](=O)[O-])cc(C=Nc2cccc(Cl)c2Cl)c1O	10	8
O=C(Nc1cccc([N+](=O)[O-])c1)c1ccccc1F	-1	-1
CC1CCN(C(=O)CSc2cn(Cc3ccc(F)cc3)c3ccccc23)CC1	83*	-2
CCOC(=O)C(C#N)=CNC1CCSC1 (centres undefined)	nt	-13
Cc1ccccc1NC(=O)CN1CCC2(CC1)N=C(c1ccccc1)C(=O)N2	-5	-2
CCN1CCn2cc(C(=O)N3CCN(c4ccccc4)CC3)nc2C1	5	-2
Cc1noc(C)c1S(=O)(=O)N1CCC(C(C)C(=O)NCCCN2CCCC2)CC1 (centres undefined)	-7	-3
Cc1cc(=O)n(CC(=O)Nc2ccccc2)c(N2CCCCC2)n1	-15	-2
COc1cc(CNc2ccc3c(c2)CCC3)c([N+](=O)[O-])cc1OC	71*	1
Cc1cc(=O)[nH]c(-n2nc(C)cc2NC(=O)c2snnc2C)n1	-13	-3
O=c1cc(-c2ccccc2)oc2c(CN3CCOCC3)c(O)c(CN3CCOCC3)c(O)c12	37	8
O=C1CCCC2=C1C(c1cc([N+](=O)[O-])ccc1O)C1=C(N2)c2ccccc2C1=O (centres undefined)	56*	4
O=c1c(-[n+]2ccccc2)cc2[nH]c3ccccc3c2n1-c1ccccc1	14	-1
O=c1/c(=C/c2ccccc2)sc2n1CN(c1cccc(Br)c1)CN=2	-13	-4
COc1ccccc1CNc1ccc2c(c1)CCC2	79*	5
